Screening data from PubChem BioAssay.
DRD3 agonist: qHTS of D3 Dopamine Receptor Agonist: qHTS | D(3) dopamine receptor (Homo sapiens), P35462 | D3R DiscoveRx beta-arrestin cells, luminescence, 90 min | max activation, % | actives 0.58% (n = 410,000) | AID 652048, 2013; in the data active = max activation above about 30%
Target sequence (P35462 whole entry, looked up): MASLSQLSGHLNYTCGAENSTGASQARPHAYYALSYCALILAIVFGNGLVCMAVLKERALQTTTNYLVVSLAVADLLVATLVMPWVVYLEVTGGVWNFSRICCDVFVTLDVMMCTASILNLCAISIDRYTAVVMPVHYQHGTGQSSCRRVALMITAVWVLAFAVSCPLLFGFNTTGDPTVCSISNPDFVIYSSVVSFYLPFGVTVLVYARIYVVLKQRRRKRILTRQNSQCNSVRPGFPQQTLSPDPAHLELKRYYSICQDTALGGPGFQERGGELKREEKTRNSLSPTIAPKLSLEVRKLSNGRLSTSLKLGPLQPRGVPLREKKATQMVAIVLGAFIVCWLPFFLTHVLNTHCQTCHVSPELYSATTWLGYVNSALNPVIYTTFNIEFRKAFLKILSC
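Cells at 1500/well, incubated overnight, then treated with pinned compounds (dopamine as control) for 90 min at 37 degrees C. DiscoveRx reagent added for 30 - 60 minutes at room temperature; luminescence read.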
IDH1 R132H inh: qHTS for Inhibitors of mutant isocitrate dehydrogenase 1 (IDH1): qHTS; Isocitrate dehydrogenase [NADP] cytoplasmic (Homo sapiens), O75874; IDH1-R132H enzyme, NADPH consumption, diaphorase/resazurin fluorescence; Potency, µM (series often up to 76.6 µM), hits mostly inhibitors; actives 0.093% (n = 390,000); also: nearly all actives have a fitted effect of over 65% in size
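IDH1-R132H (0.5 ug/mL dispensed) in pH 7.5 Tris buffer was preincubated 30 min with compound, then given a substrate mix of 0.016 mM NADPH and 2 mM alpha-KG for 80 min at room temperature; remaining NADPH was read by diaphorase/resazurin fluorescence.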
B2AR arrestin: qHTS assay of beta-arrestin-biased ligands of beta2-adrenergic receptor; beta-arrestin recruitment to beta2AR, cell-based reporter; Potency, µM (top dose mostly 46.1 µM), hits mostly activators; actives 0.02% (n = 330,000); AID 492947, 2010; also: nearly all actives have a fitted effect of over 65% in size
DRD3 antagonist: qHTS of D3 Dopamine Receptor Antagonist: qHTS. D3R cells, DiscoveRx beta-arrestin luminescence, antagonist mode; active compounds read low. D(3) dopamine receptor (Homo sapiens), P35462. max response, negative = inhibition, %. actives 2.5% (n = 360,000); in the data active = max response below about -50%; inconclusive = no clear call, values can overlap the other calls
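Cells expressing the human receptor were seeded at 1500 cells/well, incubated overnight at 37 degrees C in 5% CO2, then exposed to library compounds with dopamine controls for 90 minutes at 37 degrees C before luminescent detection.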
a7 integrin act: qHTS for Activators of Integrin-Mediated Alleviation for Muscular Dystrophy; alpha7betagal myoblasts, beta-gal FDG fluorescence, 48 h; Potency, µM (series often up to 38.3 µM), usual class: activators; actives 0.064% (n = 350,000); AID 624291, 2012; also: nearly all actives have a fitted effect of over 60% in size
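Alpha7betagal+/- myoblasts (passage 13) were plated 16-24 hr, then exposed to compounds (1:260 dilution of DMSO stock) for 48 hours at 37C. After MPER lysis, β-galactosidase reporter activity was read as FDG fluorescence (ex 480/em 540) after 30 minutes.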
Numbers stand for hits; – = inactive; ? = inconclusive; · = no result given; ! = not confirmed by another sample. Shown are actives, neighbours in structure and some others; about 2.9% of the full set was active somewhere. Unless noted, calls follow the shape of the dose curve; as a rule, active = well fitted curve in the direction sought with a large enough effect; inconclusive = small, poorly fitted or top-dose-only effect, or another doubt; inactive = no such curve, though single readings can be large; an effect the other way counts as inactive or inconclusive.

SMILES	DRD3 agonist	IDH1 R132H inh	B2AR arrestin	DRD3 antagonist	a7 integrin act
CCOc1ccc(N(CC(=O)N2CCCCC2)S(=O)(=O)c2ccc(Cl)cc2)cc1	–	–	–	–	–
Cc1csc(NC(=O)c2sc3nc(-c4cccs4)ccc3c2N)n1	39	–	–	–	–
Cc1cccc(OCCNc2cc(N3CCN(C)CC3)ccc2[N+](=O)[O-])c1	–	–	–	-65	–
Cn1cccc1-c1cc(C(=O)N/N=C/c2cc(Br)ccc2O)[nH]n1	–	–	–	–	–
CCNc1ccc(Br)cc(C(=O)/C=C/c2ccc(Cl)cc2Cl)c1=O	–	–	–	-78	–
CC1CCCCN1S(=O)(=O)c1ccc(C(=O)Nc2nnc(-c3ccccc3Cl)o2)cc1 (configuration not stated)	–	–	–	-71	–
CCC(Oc1ccccc1)C(=O)N1CCN(Cc2cc(=O)n3nc(-c4cccc(C)c4)sc3n2)CC1 (configuration not stated)	–	–	·	·	·
CCc1ccc([C@@H]2CC=C(C(=O)O)[C@H](c3ccc(F)cc3)N2S(=O)(=O)c2ccc(C)cc2)cc1	–	–	–	-52	–
COCc1cc(=O)[nH]c(SCCS(=O)(=O)c2ccc(Cl)cc2Cl)n1	–	–	–	-62	–
COc1ccc(N2CCN(C(=O)c3c(C)oc4ncn(CC(C)C)c(=O)c34)CC2)cc1	–	–	·	·	·
CC(=O)OCCNc1cc(N2CCN(C)CC2)c2noc3c2c1C(=O)c1ccccc1-3	–	–	–	-52	–
Cc1nonc1NC(=O)OCCN1CCOC1=O	–	–	–	–	–
CC(C)c1cc(C(=O)Nc2cccc(C(F)(F)F)c2)no1	–	–	–	-53	–
O=C(O)CO.[NH2-].[NH2-].[Pt+2]	–	·	·	·	·
CCN(CC)S(=O)(=O)c1ccc(NC(=O)c2c(C)oc3ncnc(N4CCOCC4)c23)cc1	–	–	·	·	·
CCc1ccc(OCCCCN(C)Cc2ccccc2)cc1	–	–	–	-71	–
COc1ccc(-c2ccc3c(c2)[C@@H]2C[C@H]4[C@@H](C(=O)N2CC3)[C@H](C)ON4C)cc1	–	–	·	–	–
CCOC(=O)N1CCc2c(sc3nc(SC(C)C)n(N)c(=O)c23)C1	31.2	–	–	–	–
CC1COc2c(N3CCN(C)CC3)c(F)cc3c(=O)c(C(=O)O)cn1c23 (configuration not stated)	–	–	–	-100	·
Oc1c(C(c2ccc(Cl)cc2)N2CCCC2)cc(Cl)c2cccnc12 (configuration not stated)	–	–	–	-105.7	–
CCN(CC)CCCCN1c2ccccc2Sc2ccccc21	–	–	–	-107	–
CCCCN1C(=O)/C(=c2\sc3nc(=O)c(-c4ccccc4)nn3c2=O)c2ccccc21	–	–	–	-69	–
Cc1ccc(/C=C2/CNC/C(=C/c3ccc(C)cc3)C2=O)cc1	–	–	·	-50.8	–
Cc1nnc(NC(=O)c2nc(S(=O)(=O)Cc3ccccc3C)ncc2Cl)s1	–	–	–	-50	–
Cc1nn(S(=O)(=O)c2cccs2)c(C)c1Sc1ccc([N+](=O)[O-])cc1	–	–	–	–	–
SMILES	DRD3 agonist	IDH1 R132H inh	B2AR arrestin	DRD3 antagonist	a7 integrin act
Nc1[nH]c(C(=O)c2ccccc2)c(-c2ccc(Cl)cc2)c1C(=O)NCc1ccccc1	56.7	·	·	–	·
Cc1ccc2occ(CC(=O)N(Cc3ccccc3Cl)C3CCS(=O)(=O)C3)c2c1 (configuration not stated)	–	–	·	·	·
O=C(CN(Cc1ccccc1F)S(=O)(=O)c1ccc(Cl)cc1)NCCC1=CCCCC1	–	–	–	–	–
O=S(=O)(c1ccccc1)c1nc(-c2ccccc2Cl)oc1N1CCCCCC1	–	–	·	·	·
CCOC(=O)c1ccc(N2C(=O)c3n[nH]c(-c4ccco4)c3C2c2ccc(C)cc2)cc1 (configuration not stated)	–	–	·	·	·
CCCN(CCC)CCCNC(=O)c1ccc2c(c1)N(CC)C(=O)c1ccccc1S2=O (configuration not stated)	–	–	–	-93	–
COCCCN1C(=O)C(CC(=O)NCCCN(C)C)CC(C(=O)N2CCOCC2)=C1C (configuration not stated)	95	·	·	–	·
C=CCOc1ccccc1CN1CCC(Cc2ccccc2)CC1	–	–	–	-52	–
CC1CCN(CC(=O)N2c3ccccc3CCc3ccccc32)CC1	–	–	–	-64.0	–
CCN1/C(=C/C(C)=C/c2sc3ccccc3[n+]2CC)Sc2ccccc21	–	?	–	-59!	?
CCCCN(C(=O)C(C)Oc1ccc(Cl)cc1)c1c(N)n(CCCC)c(=O)[nH]c1=O (configuration not stated)	–	–	–	–	–
S=C=Nc1ccc(N=C=S)cc1	–	·	·	·	·
Cc1cc(C)nc(SCc2csc(N)n2)n1	–	–	–	-50.9	–
COc1ccccc1C(C)NCC(=O)Nc1ccccc1C(F)(F)F (configuration not stated)	–	–	–	-57	–
COc1cc2c(C(=O)N3CCN(c4ccc(C)cc4)C(C)C3)cn(CC(C)C)c(=O)c2cc1OC (configuration not stated)	–	–	·	·	·
Cc1ccc(C(=O)COC(=O)c2ccncc2)cc1[N+](=O)[O-]	–	–	–	-92.2	–
COC(=O)c1ccc(OCC2c3cc(OC)c(OC)cc3CCN2C(=O)COc2ccc(Cl)cc2)cc1 (configuration not stated)	–	–	·	·	·
O=c1/c(=C/c2ccco2)sc2n1CN(c1cccc(Br)c1)CN=2	–	–	–	-61	–
O=C(NCC1CCCO1)/C(=C\c1ccccc1F)NC(=O)c1ccccc1 (configuration not stated)	–	–	–	–	–
CC(NCc1ccc2c(c1)OCO2)C(=O)N1CCc2ccccc21 (configuration not stated)	–	–	–	-107	–
O=C(NCc1ccccc1)c1cc(C2CCCCN2C(=O)CCc2ccccc2)on1 (configuration not stated)	–	·	·	–	·
Cc1cccc(NC(=O)c2ccc(N(Cc3ccccc3)S(C)(=O)=O)cc2)c1	–	–	·	·	·
CCOC(=O)N1CCN(CC(=O)Nc2c(C(=O)OC)[nH]c3cccc(Cl)c23)CC1	39.5	–	–	?	–
COc1cccc(/C=C2\SC(N3CCC(C)CC3)=NC2=O)c1OC	–	–	–	–	–
Cc1ccc(NC(=O)Cc2ccc(-n3c(C)nc4cccnc43)cc2)cc1C	–	–	·	·	·
O=C(N/N=C/c1cccc([N+](=O)[O-])c1O)c1cccs1	–	–	–	–	–
Cc1ccc2c(Sc3ccccc3)c(C(=O)NCc3ccccc3F)[nH]c2c1	–	–	·	·	·
CCOc1ccc2c(c1)c(=O)c(C(=O)c1ccccc1)cn2Cc1ccccc1F	–	–	·	·	·
CC(C)(C)C(=O)Nc1ccc(Sc2ccc([N+](=O)[O-])cc2)cc1	–	–	–	–	–
C#CCCCCCCC#CCN(C)C	–	–	–	-58.1	–
